# Screening data (PubChem BioAssay)
# NPSR antagonist: neuropeptide S receptor (human) antagonism, cAMP. CHO-NPSR cells, cAMP TR-FRET, antagonist mode. Potency, µM (series often up to 38.3 µM), usual class: inhibitors. Q6W5P4. actives 1% (n = 220,000); active = well fitted curve in the direction sought with a large enough effect; inconclusive = small, poorly fitted or top-dose-only effect, or another doubt; inactive = no such curve, though single readings can be large; an effect the other way counts as inactive or inconclusive; also: nearly all actives have a fitted effect of over 50% in size
# FBPA coupling cs: inhibits coupling enzyme system, counter-screen for aldolase hits | actives 0.67% (n = 290,000) | coupling enzyme system counterscreen, AmpLite Red fluorescence | activity change, negative = inhibition, % at 58.2 µM, hits read low; in the data active = activity change below about -30%
#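 Coupling enzymes only (glyceraldehyde-3-phosphate) + compound, at 57.5 uM final, 10 min RT; add substrate/coupling/AmpLite Red mix, 20 min RT; fluorescence ex 525/em 598 nm. Actives flag coupling-system interference.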
# RGS12 GoLoco inh: inhibitors of human Gai1-RGS12 GoLoco interaction (red fluorophore); Potency, µM (series often up to 61.6 µM), actives largely listed as inhibitors; P63096; Gai1:RGS12 GoLoco peptide FP, rhodamine, 10 min; actives 0.44% (n = 230,000); active = well fitted inhibition curve with a large enough effect, not every such curve was filed as active; inactive = no such curve, though single readings can be large or run the other way; also: nearly all actives have a fitted effect of over 30% in size
# JMJD2E inh: JMJD2E (human) inhibition. JMJD2E catalytic domain, FDH-coupled NADH fluorescence (FDH is formaldehyde dehydrogenase). Potency, µM (series often up to 57.1 µM), actives largely listed as inhibitors. actives 1.6% (n = 230,000). AID 2147; also: nearly all actives have a fitted effect of over 50% in size
# Sfp PPTase inh: blocks B. subtilis Sfp PPTase activity; actives 3.5% (n = 310,000); AID 1490; Biochemical Sfp PPTase activity, qHTS; Potency, µM, hits mostly inhibitors; active = well fitted curve in the direction sought with a large enough effect; inconclusive = small, poorly fitted or top-dose-only effect, or another doubt; inactive = no such curve, though single readings can be large; an effect the other way counts as inactive or inconclusive;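 also: the enzyme is Sfp with the accession as filed and its product quenches rhodamine fluorescence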
#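 Fluorescence-quenching assay: 15 nM Sfp-PPTase preincubated 15 min at room temperature with compound, then 5 uM rhodamine-CoA and 12.5 uM BHQ-2-labelled YbbR peptide added. Fluorescence (ex 525/em 598 nm) read at start and after 30 min; difference gives rate.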
# ALDH1A1 block: ALDH1A1 (human) enzyme inhibition. AID 1030. P00352. Potency, µM (series often up to 75.3 µM), actives largely listed as inhibitors. Purified ALDH1A1, NADH fluorescence, propionaldehyde substrate. actives 7.3% (n = 220,000)
# Target sequence (P00352 whole entry, looked up): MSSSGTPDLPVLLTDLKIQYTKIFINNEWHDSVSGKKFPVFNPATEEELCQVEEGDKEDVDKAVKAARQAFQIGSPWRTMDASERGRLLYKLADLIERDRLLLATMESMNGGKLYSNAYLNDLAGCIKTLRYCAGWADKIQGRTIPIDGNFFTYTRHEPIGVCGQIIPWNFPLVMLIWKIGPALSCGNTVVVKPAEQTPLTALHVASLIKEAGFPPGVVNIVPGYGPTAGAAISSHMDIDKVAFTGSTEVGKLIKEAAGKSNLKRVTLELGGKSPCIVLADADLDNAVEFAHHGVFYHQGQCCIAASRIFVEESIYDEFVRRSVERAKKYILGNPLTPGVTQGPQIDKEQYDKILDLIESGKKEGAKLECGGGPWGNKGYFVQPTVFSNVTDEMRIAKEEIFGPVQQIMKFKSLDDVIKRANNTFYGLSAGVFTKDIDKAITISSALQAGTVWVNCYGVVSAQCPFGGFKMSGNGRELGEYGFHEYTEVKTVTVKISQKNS
# A number is an active result; – = inactive; ? = inconclusive; · = not tested or not shown; ! = repeats disagree; [ ] = dose if it differs, or a comment. This is a sample that favours compounds with a hit; in the whole collection about 8.5% have one here. Unless noted, calls follow the shape of the dose curve; as a rule, active = well fitted inhibition curve with a large enough effect (not every such curve was filed as active); inconclusive = small, poorly fitted or top-dose-only effect, or another doubt; inactive = no such curve, though single readings can be large or run the other way.
SMILES,NPSR antagonist,FBPA coupling cs,RGS12 GoLoco inh,JMJD2E inh,Sfp PPTase inh,ALDH1A1 block
N#Cc1ccc(NC(=O)CCc2ccc(S(=O)(=O)N3CCOCC3)cc2)cc1,–,–,–,–,–,?
O=C(O)c1cc(-c2ccco2)nc2cc3ccccc3cc12,–,–,–,?,11µM,·
Cn1cc([N+](=O)[O-])c(C(=O)N(Cc2ccccc2)Cc2ccccc2)n1,–,–,–,–,–,–
NC(=S)n1[nH]c(-c2ccc([N+](=O)[O-])cc2)c(N=Nc2cccc([N+](=O)[O-])c2)c1=O,?,–,–,?,–,25.1µM
Clc1ccc(-n2nnc(-c3nccs3)n2)cc1Cl,–,–,–,13µM,40µM,25µM
S=c1[nH]nc(-c2n[nH]c3c2CCC3)n1/N=C/C=C/c1ccco1,–,–,–,28µM,11µM,7.1µM
COc1ccc(C(=O)CCN(C)C)c2ccccc12,·,·,–[14.2 µM],·,·,0.0282µM
Cc1nc2c3cc(F)ccc3n(Cc3ccccc3F)c2s1,–,–,–,–,18µM,?
C=CCn1c(N)c(C(=O)NCC2CCCO2)sc1=S (configuration not stated),–,–,–,–,–,–
CN1CCc2nc3sc(C(=O)NCc4ccccc4)c(N)c3cc2C1,12.6µM,–,–,?,–,25.1µM
C[C@@H](C[C@H](N)C(=O)O)C(=O)O,·,·,–[14.2 µM],·,79µM,–
Cc1nn(Cc2c(Cl)cccc2Cl)c(C)c1NC(=O)CCCn1nc(C)c([N+](=O)[O-])c1C,–,–,–,–,–,3.55µM
Cc1[nH]c2ccccc2c1N=Nc1ccc(F)cc1,?,–,–,–,–,–
CC1C/C(=N\NC(=O)c2ccc(NS(=O)(=O)c3ccc(Br)cc3)cc2)CC(C)(C)C1 (configuration not stated),–,–,–,–,–,3.5µM
O=C(O)c1cc(Cl)cc(Cl)c1,·,·,–,·,·,–
COc1ccc(NC(=S)Nn2cnnc2)c(OC)c1,·,·,·,·,18µM,·
COc1ccc(/C=C2\SC(=O)NC2=S)cc1OC,–,–,–,–,25.1µM,17.8µM
CC(=O)Nc1ccc(/C=N/NC(=O)c2cc(-c3ccco3)nc3ccccc23)cc1,–,–,–,?,–,?
O=C(COC(=O)C1CC(O)CN1S(=O)(=O)c1ccc(Cl)cc1)c1ccccc1 (configuration not stated),–,–,–,–,?,?
CC(=O)NCCC(=O)Nc1cc(S(=O)(=O)N2CCOCC2)ccc1Oc1ccccc1,·,–,·,·,–,·
Cc1cc2nn(-c3ccc(Cl)cc3)nc2cc1N,·,–,·,·,–,·
CC(=O)c1cccc(OCc2cc(C(=O)N3CCC(N4CCCCC4)CC3)no2)c1,·,·,·,·,–,·
Cc1cccc(/C(N)=N/OC(=O)CCCc2ccccc2)c1,·,·,·,·,–,·
O=C(NC(=S)NCC1CCCO1)c1ccccc1Br (configuration not stated),–,–,–,–,–,–
COc1ccc(-n2c(COc3ccc4c(c3)OCO4)nnc2SCC(=O)O)cc1,–,–,–,–,–,2.5µM
SMILES,NPSR antagonist,FBPA coupling cs,RGS12 GoLoco inh,JMJD2E inh,Sfp PPTase inh,ALDH1A1 block
COc1ccc(C(=O)c2cc3c(cc2[N+](=O)[O-])OCCO3)cc1,–,–,–,–,–,?
NC1=NC(=O)/C(=C/c2ccccc2OS(=O)(=O)c2ccccc2)S1,–,–,–,?,–,–
CCOC(=O)[C@]1(C(NC(=O)OC)c2ccccc2)CCCC1=O (some centres not stated),·,–,·,·,–,–[13.5 µM]
O=C(NCc1cnn(-c2ccc(F)cc2)c1)C1CCC(=O)N(C2CC2)C1 (configuration not stated),·,·,·,·,–,·
O=C1CC(N2CCOCC2)C(=O)N1c1cc(Cl)cc(Cl)c1 (configuration not stated),–,–,–,–,–,3.16µM
O=C1CC(SCc2nc3ccccc3[nH]2)C(=O)N1c1ccc(F)cc1 (configuration not stated),–,–,–,–,–,28µM
CN1CCN(CC(=O)Nc2cccc3ccccc23)CC1,·,·,–[14.2 µM],·,·,–[13.5 µM]
O=C(NCc1cccnc1)C(=O)NCC(c1ccco1)N1CCN(c2ccccc2F)CC1 (configuration not stated),–,–,–,–,–,11µM
O=C1/C(=C/c2ccco2)Cc2ccccc21,–,–,–,?,–,?
c1csc(-c2nc3c4ccccc4c4ccccc4c3[nH]2)c1,–,–,–,?,–,?
Cc1ccc(S(=O)(=O)N2CCCCC2)cc1NC(=O)c1ccccn1,–,–,–,–,–,·
O=C(Nc1ccccc1Cl)C1CCCN(S(=O)(=O)c2ccc(-n3cnnn3)cc2)C1 (configuration not stated),·,–,·,·,–,·
C=CC1=C(C)C2=Cc3c(C=C)c(C)c4[n]3[Sn+2][n]3c(c(C)c(CCC(=O)O)c3=CC3=NC(=C4)C(C)=C3CCC(=O)O)=CC1=N2,·,–,1.4µM,?,10µM,?
CCOC(=O)c1sc(NC(=O)C2CC2)nc1C,–,–,–,–,–,–
CCOC(=O)c1[nH]c2ccc(Br)cc2c1NC(=O)CCN1CCC(C)CC1,–,–,–,–,–,11µM
CCOC(=O)CC1=C(C(=O)OCC)C(c2cccs2)C(C#N)=C(N)O1 (configuration not stated),–,–,–,?,–,–
COc1cc(/C=N/NC(=O)c2sc(N)c(C#N)c2C)cc(Br)c1O,–,–,–,?,–,12.6µM
CC(C)c1ccc(NC(=O)Cc2c(C(=O)O)n(C)c3ccccc23)cc1,·,–,·,·,–,·
CN(CC(=O)Nc1ccc(Cl)cc1)c1ccc(S(=O)(=O)N2CCCCC2)cc1[N+](=O)[O-],–,–,–,–,–,11.2µM
COc1cccc(OCc2cc(C(=O)N3CCN(C)C(c4ccccc4)C3)no2)c1 (configuration not stated),·,·,·,·,–,·
CC(C)n1c(=S)[nH]c2c1c(=O)[nH]c(=O)n2C,–,–,10µM,7.9µM,10µM,2µM
CSc1ccccc1OCc1cc(C(=O)N(C)Cc2ccc(C)o2)no1,·,–,·,·,20µM,·
C=CCSC1=N/C(=C\C=C\c2ccco2)C(=O)S1,–,–,–,?,56.2µM,20µM
CCc1cc2c(=O)c(-c3nc4ccccc4[nH]3)coc2c(CN2CCCCC2C)c1O (configuration not stated),–[7.67 µM],–,–,–,–,·
Cc1ccc2oc(-c3cccc(NC(=S)NC(=O)/C=C/c4ccco4)c3)nc2c1,2.5µM,–,–,?,–,?
SMILES,NPSR antagonist,FBPA coupling cs,RGS12 GoLoco inh,JMJD2E inh,Sfp PPTase inh,ALDH1A1 block
Clc1ccc(/C=N/Nc2nn[nH]n2)cc1,–,–,–,–,–,–
CCOC(=O)c1c(NC=O)sc2c1CCC2,–,–,–,–,–,–
COC(=O)C1C(O)C(C)C(O)C(C)(O)/C=C\C=C(/C)C(=O)Nc2c(C)c(OC(C)=O)c3c(c2O)C(=O)C(C)=C2OCOC(=C23)/C(C)=C/C(C)(O)C(O)C(C)C1O (configuration not stated),–,-42,–,3.2µM,?,·
C/C(=N\Nc1ccc(Cl)c(C(=O)O)c1)c1cccc2ccccc12,·,–,·,·,–,·
COc1c(C)cccc1C(=O)NC(=S)Nc1cccc2nsnc12,7.9µM,–,–,–,?,–
O=C1C(=O)N(CNc2cccnc2)c2ccccc21,–,-37,–,–,–,–
CCOC(=O)c1c(N)sc2c1C1CCN2CC1,–,–,·,–,–,–
